The source made the active and inactive calls. How the source made its calls: active means hit-call score of the fitted dose curve at least 0.9, where 1 is the maximum; inactive means score below 0.9.

One assay can be described thus: ATG_PPRE_CIS: Attagene CIS-FACTORIAL HepG2 Assay for human Peroxisome Proliferator-activated Response Element (PPRE) (AID 2282958). The conditions noted are these: HepG2 PPRE cis-element reporter, Attagene transcription factor profiling; actives raise or lower the signal. Put shortly:
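PPRE activity in HepG2: transient cis-reporter transfection, 24 h compound incubation, reporter mRNA by RT-PCR and CE fluorescence; gain/loss fitted against DMSO.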
Consider `CCCC(=O)C(C)=O`, for which the call was inactive.

Consider `CNC(=O)Oc1ccc2c(c1)[C@]1(C)CCN(C)[C@@H]1N2C`, for which the call was inactive.

With `BrC1CCC(Br)C(Br)CCC(Br)C(Br)CCC1Br` (stereo not given), the result was inactive.

With `CCCC(=O)c1cc(O)c(O)cc1O`, the call was inactive.

In the case of `C[Si](O[Si](C)(C)C)O[Si](C)(C)C`, the compound was called inactive.

For the compound `C=CCOC(=O)CCC1CCCCC1`, the result was inactive.

As to `O=Cc1ccc(F)cc1`, the result was inactive.

Regarding `CC1=CCC2C(C1)C2(C)C` (stereo not given), the result was inactive.

Take `COC(C(=O)O)c1ccccc1` (stereo not given): the result was inactive.

Take `Clc1cccc(Cl)n1`: the compound was called inactive.

With `Nc1ccc(F)c([N+](=O)[O-])c1`, the result was inactive.

Turning to `CC(CC(C)(C)C)CC(C)(C)CC(C)(C)C` (stereo not given), the outcome was inactive.

`Cc1cccc(C)c1C`: the call was inactive.

Consider `CCCCC/C=C/C=C/C=O`, for which the compound was classed as inactive.

With `CC(=O)C(C)=O`, the call was inactive.

Regarding `O=C(O)c1snc(Cl)c1Cl`, the outcome was inactive.

For `CC(=O)O[C@]1(C(C)=O)CC[C@H]2[C@@H]3C[C@H](C)C4=CC(=O)CC[C@]4(C)[C@H]3CC[C@@]21C`, the result was inactive.

In the case of `COc1cccc(OC)c1`, the compound was classed as inactive.

Turning to `C=C(C)C(=O)OCCOC(=O)CC(C)=O`, the compound was classed as inactive.

A further assay in a line: ATG_RORE_CIS: Attagene CIS-FACTORIAL HepG2 Assay for human RAR-related Orphan Receptor Element (RORE) (AID 2282959). The following applies: HepG2 Attagene cis-factorial RORE reporter, mRNA; actives raise or lower the signal. In a few lines: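 A 24-hour exposure of transfected HepG2 hepatoma cells precedes RNA isolation and reporter RT-PCR. Labeled products are digested with HpaI and resolved by capillary electrophoresis, with gain or loss of signal scored relative to DMSO.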
Regarding `O=C1O[C@@H]2[C@@H](O)[C@H](O)O[C@@H]2[C@H]1O`, the outcome was inactive.

In the case of `CCCCCCCCCCCCCC(=O)O`, the compound was called inactive.

Take `CCCC(=O)C(C)=O`: the call was inactive.

Consider `COC(=O)c1ccc(C)cc1`, for which the compound was classed as inactive.

Turning to `CNC(=O)Oc1ccc2c(c1)[C@]1(C)CCN(C)[C@@H]1N2C`, the call was inactive.

On to `BrC1CCC(Br)C(Br)CCC(Br)C(Br)CCC1Br` (stereo not given), for which the result was inactive.

On to `CC1CCC(C(C)(C)O)CC1` (stereo not given), for which the compound was classed as inactive.

For `CC1CCC2CC1C2(C)C` (stereo not given), the result was inactive.

In the case of `CCCC(=O)c1cc(O)c(O)cc1O`, the outcome was inactive.

For `COC(=O)C1=C(C)NC(C)=C(C(=O)OCCN(C)Cc2ccccc2)C1c1cccc([N+](=O)[O-])c1` (stereo not given), the compound was called inactive.

For the compound `C[Si](O[Si](C)(C)C)O[Si](C)(C)C`, the compound was called inactive.

Consider `O=Cc1ccc(F)cc1`, for which the compound was called inactive.

On to `O=C(O)CCCCCCCCCCC(=O)O`, for which the call was inactive.

In the case of `CC1=CCC2C(C1)C2(C)C` (stereo not given), the outcome was inactive.

With `COC(C(=O)O)c1ccccc1` (stereo not given), the result was inactive.

For `OCc1cccnc1`, the call was inactive.

Consider `Clc1cccc(Cl)n1`, for which the compound was classed as inactive.

Take `COc1ccc(OC)c(OC)c1`: the compound was called inactive.

Turning to `CC(C)=CCCC(C)CC=O` (stereo not given), the result was inactive.

As to `CC(C)(Oc1ccc(CCNC(=O)c2ccc(Cl)cc2)cc1)C(=O)O`, the call was inactive.

Consider `Nc1ccc(F)c([N+](=O)[O-])c1`, for which the outcome was inactive.

`CC(CC(C)(C)C)CC(C)(C)CC(C)(C)C` (stereo not given): the compound was classed as inactive.

`Cc1cccc(C)c1C`: the compound was called inactive.

Turning to `COc1c(Cl)c(Cl)c(Cl)c(Cl)c1Cl`, the compound was called inactive.

Consider `Cc1c(N(C)C)c(=O)n(-c2ccccc2)n1C`, for which the compound was classed as inactive.

For `CC(C)=CCC[C@H](C)CC=O`, the call was inactive.

`O=C1c2ccccc2C(=O)N1SC1CCCCC1`: the call was inactive.

On to `CCCCC/C=C/C=C/C=O`, for which the compound was called inactive.

`CCCCNC(=O)NS(=O)(=O)c1ccc(C)cc1`: the call was inactive.

With `CC(=O)C(C)=O`, the result was inactive.

Regarding `NCCOCCO`, the compound was called inactive.

For orientation: AC50 means the midpoint of the concentration-response curve, whichever way the signal moves. With `CC(=O)O[C@]1(C(C)=O)CC[C@H]2[C@@H]3C[C@H](C)C4=CC(=O)CC[C@]4(C)[C@H]3CC[C@@]21C`, the AC50 was 11.2 µM (active).

For the compound `COc1cccc(OC)c1`, the result was inactive.

A short description of the next assay: ATG_Sox_CIS: Attagene CIS-FACTORIAL HepG2 Assay for human SRY-box transcription factor (SOX) (AID 2282960). The following applies: HepG2 Attagene cis-factorial SOX reporter, mRNA; actives raise or lower the signal. Put shortly:
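HepG2, cis reporter units, 24 h exposure. Reporter mRNA: RT-PCR → FAM labelling → HpaI → CE fluorescence. Bidirectional fit vs DMSO.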
In the case of `O=C1O[C@@H]2[C@@H](O)[C@H](O)O[C@@H]2[C@H]1O`, the result was inactive.

As for `NCCCN1CCOCC1`, the compound was classed as inactive.

With `CCCCCCCCCCCCCC(=O)O`, the result was inactive.

Take `CCCC(=O)C(C)=O`: the result was inactive.

Take `COC(=O)c1ccc(C)cc1`: the outcome was inactive.

In the case of `CNC(=O)Oc1ccc2c(c1)[C@]1(C)CCN(C)[C@@H]1N2C`, the call was inactive.

`BrC1CCC(Br)C(Br)CCC(Br)C(Br)CCC1Br` (stereo not given): the compound was classed as inactive.

For the compound `CC1CCC(C(C)(C)O)CC1` (stereo not given), the call was inactive.

For the compound `CC1CCC2CC1C2(C)C` (stereo not given), the result was inactive.

Turning to `CCCC(=O)c1cc(O)c(O)cc1O`, the compound was classed as inactive.

Turning to `COC(=O)C1=C(C)NC(C)=C(C(=O)OCCN(C)Cc2ccccc2)C1c1cccc([N+](=O)[O-])c1` (stereo not given), the result was inactive.

With `C[Si](O[Si](C)(C)C)O[Si](C)(C)C`, the call was inactive.

As for `C=CCOC(=O)CCC1CCCCC1`, the compound was classed as inactive.

As to `O=Cc1ccc(F)cc1`, the call was inactive.

Consider `O=C(O)CCCCCCCCCCC(=O)O`, for which the compound was classed as inactive.

Take `CC(CCO)CCc1ccccc1` (stereo not given): the compound was called inactive.

As to `CC1=CCC2C(C1)C2(C)C` (stereo not given), the result was inactive.

With `COC(C(=O)O)c1ccccc1` (stereo not given), the call was inactive.

Take `OCc1cccnc1`: the call was inactive.

For the compound `Clc1cccc(Cl)n1`, the compound was classed as inactive.

Take `COc1ccc(OC)c(OC)c1`: the outcome was inactive.

Take `CC(C)=CCCC(C)CC=O` (stereo not given): the compound was classed as inactive.

Turning to `CC(C)(Oc1ccc(CCNC(=O)c2ccc(Cl)cc2)cc1)C(=O)O`, the compound was called inactive.

As for `Nc1ccc(F)c([N+](=O)[O-])c1`, the call was inactive.

As to `CC(CC(C)(C)C)CC(C)(C)CC(C)(C)C` (stereo not given), the result was inactive.

Take `Cc1cccc(C)c1C`: the compound was called inactive.

As to `COc1c(Cl)c(Cl)c(Cl)c(Cl)c1Cl`, the call was inactive.

For the compound `Cc1c(N(C)C)c(=O)n(-c2ccccc2)n1C`, the call was inactive.

For the compound `CC(C)=CCC[C@H](C)CC=O`, the outcome was inactive.

Consider `O=C1c2ccccc2C(=O)N1SC1CCCCC1`, for which the call was inactive.

For `CCCCC/C=C/C=C/C=O`, the result was inactive.

Regarding `CCCCNC(=O)NS(=O)(=O)c1ccc(C)cc1`, the call was inactive.

Consider `CC(=O)C(C)=O`, for which the call was inactive.

In the case of `O=C(O)c1snc(Cl)c1Cl`, the AC50 was 173 µM (active).

As for `NCCOCCO`, the call was inactive.

With `CC(=O)O[C@]1(C(C)=O)CC[C@H]2[C@@H]3C[C@H](C)C4=CC(=O)CC[C@]4(C)[C@H]3CC[C@@]21C`, the result was inactive.

As for `COc1cccc(OC)c1`, the compound was classed as inactive.

Regarding `C=C(C)C(=O)OCCOC(=O)CC(C)=O`, the call was inactive.

Source of the values: PubChem BioAssay (EPA / NIEHS).
